# Screening results from PubChem BioAssay.
# The list is not random: actives were taken first. Their share in the collection is about 3.6%.
# 3CLpro inhibitor = SARS-CoV 3CLpro protease inhibitors, primary screen, biochemical, quenched FRET; recombinant SARS-CoV 3CLpro, quenched FRET peptide cleavage; inhibition, % at 6 µM; 290,000 compounds, 0.14% hits; AID 1706, 2009; in the data active means inhibition above about 12%
# BoNT-A LC inh2 = BoNT/A light chain protease inhibitors, primary screen, biochemical, flow cytometry, MLPCN library; inhibition, % at 10 µM; 360,000 compounds, 0.17% hits; Botulinum neurotoxin type A light chain protease (Clostridium botulinum A str. ATCC 3502); multiplex microsphere protease substrate cleavage; further: plate controls were buffer without enzyme for full effect and enzyme alone for no effect
# BJeLR viability = MLPCN primary cell-based screen for lethality selective to Ras in HRASV12 cells. inhibition, % (no concentration beside the values). BJeLR (HRASV12) viability, CellTiter-Glo ATP luminescence, 48 h. 300,000 compounds, 0.17% hits; in the data active means inhibition above about 50%; inconclusive means no clear call, values can overlap the other calls
# Anthrax LF inh2 = Bacillus anthracis LF protease inhibitors, primary screen, biochemical, multiplex microsphere, MLPCN library. Lethal factor (Bacillus anthracis), P15917. multiplex microsphere protease cleavage assay. inhibition, % at 10 µM. 360,000 compounds, 0.12% hits; further: plate controls were buffer without enzyme for full effect and enzyme alone for no effect
# BoNT F protease = BoNT/F light chain protease inhibitors, primary screen, biochemical, flow cytometry, MLPCN library. Multiplex microsphere protease cleavage assay. inhibition, % at 10 µM. 360,000 compounds, 0.22% hits; in the data active means inhibition above about 35%, passing the limit was not always enough; inconclusive means no clear call, values can overlap the other calls; further: plate controls were buffer without enzyme for full effect and enzyme alone for no effect
# Bead autofluor = counter-screen for toxin protease inhibitors: compound fluorescence; compound autofluorescence counterscreen, microsphere flow cytometry; hits give high values; fluorescence intensity (concentration not given with the values); 360,000 compounds, 3.1% hits; AID 624483; in the data active means fluorescence intensity above about 16000; inconclusive means no clear call, values can overlap the other calls
# Numbers without * were called inactive; u = inconclusive; x = no result given. Unless noted, no stated cut-off is given here; in the data, active means inhibition above about 30%; inconclusive means no clear call, values can overlap the other calls; inactive means below that.
SMILES,3CLpro inhibitor,BoNT-A LC inh2,BJeLR viability,Anthrax LF inh2,BoNT F protease,Bead autofluor
Cn1c(=O)c(NCCO)c2c3c(cccc31)C(=O)c1ccccc1-2,-280,6,-11,1,10,4675
O=C(COc1cccc(Br)c1)N/N=C/c1ccc2c(c1)OCCO2,x,0,x,-1,-1,2941
O=S(=O)(c1ccc(F)cc1)N1CCN(c2ncccn2)CC1,0,-1,-11,-2,2,4419
CCCCOC(=O)Nc1nnc(COc2ccccc2)s1,0,-2,-13,-4,0,16850*
Cc1ccc(S(=O)(=O)NCCCNC(=O)c2ccccc2)cc1,6,-2,1,-2,-4,23361*
Cc1cc2oc(=O)cc(CN3CCCCCCC3)c2cc1Cl,x,-1,x,-5,-8,5552
C(=NN=C(NN=Cc1cccs1)NN=Cc1cccs1)c1cccs1,x,0,x,-6,-12,3082
COC(=O)c1sc2ccccc2c1C(=O)OC,-3,u,0,4,4,22728*
Cc1sc2ncnc(N/N=C/c3ccccc3O)c2c1C,3,2,81*,2,-6,6911
CC(C)(C)c1ccc(-c2nc(O)c(CC(=O)O)s2)cc1,-3,x,-1,x,x,x
O=C(O)CCC(=O)CCC(=O)c1ccccc1,2,u,-11,-2,-3,23543*
CC1CN(C(=O)c2cc3c(=O)n4ccccc4nc3s2)CC(C)O1 (stereo not given),-3,0,7,-1,0,16544*
COc1ccc(NC(=O)COC(=O)c2ccc(S(=O)(=O)N(C)c3ccccc3OC)cc2)c(OC)c1,5,x,x,x,x,x
O=C(O)c1ccc(OCCN2CCCC2=O)cc1,-1,-51,-7,-35,-279,19644*
O=C(CN1CC(c2ccccc2)CC1=O)OCc1cccc(Br)c1 (stereo not given),2,u,7,-26,16,u
O=S(=O)(NC1CC1)c1ccc(Br)cc1N1CCC[C@H]1CO,x,-1,x,0,-7,4005
COc1ccccc1NC(=O)CC1C(=O)NCCN1C(=O)Nc1ccccc1 (stereo not given),3,3,-9,3,5,21334*
CC(=O)c1cc(C#N)c(SCC(=O)O)nc1C,2,1,1,0,3,u
C=CCn1c(O)c(N=NC(=S)Nc2cccc(C)c2)c2ccccc21,3,30*,25,9,-3,2362
Cc1nc(NC(=O)c2cc3c(s2)CCCCC3)sc1C(=O)N(C)C,3,0,7,0,9,10711
COc1ccc(NC(=O)c2cc3ccc4c5ccccc5[nH]c4c3cc2O)cc1,-1,1,7,10,u,4593
O=C1/C(=C/c2ccncc2)CCC/C1=C\c1ccncc1,3,0,68*,2,-6,4297
O=C(Cc1ccccc1)N1CCCC(c2nc(-c3ccc(S(=O)(=O)N4CCCC4)cc3)no2)C1 (stereo not given),0,-2,12,-5,4,10698
CC(=O)OCC12COC3c4ccccc4OC(C)(CC1C)C3C2C (stereo not given),-1,-1,-7,-4,1,4460
N#C/C(=C/c1ccc(N2CCOCC2)o1)c1nc2ccccc2[nH]1,0,-5,x,-1,126*,11009
SMILES,3CLpro inhibitor,BoNT-A LC inh2,BJeLR viability,Anthrax LF inh2,BoNT F protease,Bead autofluor
CCOC(=O)c1sc(=S)n(-c2ccccc2)c1N,4,0,3,0,5,2359
O=C(O)c1ccccc1NCN1C(=O)C2CC=C(Cl)CC2C1=O (stereo not given),1,-4,-1,-4,-4,24033*
CCOC(=O)C(C)Sc1nnc2n1C(C)(C)Cc1ccccc1-2 (stereo not given),-3,u,0,-4,-9,24062*
CCC(Sc1nc2ccccc2c(=O)n1CC1CCCO1)C(=O)NCc1cccnc1 (stereo not given),-5,u,-4,-3,-4,20816*
c1cc2[nH]snc2c2nc(C3CC3)nc12,-7,u,-3,-9,-10,u
COc1cc(CN(C)CCc2ccccc2)ccc1OCc1ccccc1,0,5,8,0,24,8500
Cc1cc(C(=O)NCc2ccccc2Br)no1,0,u,2,-1,-3,21781*
O=C(C1CCCCN1S(=O)(=O)c1ccccc1)N1CCN(C(c2ccccc2)c2ccccc2)CC1 (stereo not given),5,-1,2,-4,-1,20580*
O=C(Nc1ccc(N2CCCC2)cc1)c1cccc(F)c1,1,2,14,-14,-33,19303*
CCn1c(SCC(=O)NC2CCCCC2)nnc1-c1cccs1,3,4,10,-17,3,20887*
CC(=O)c1c(N2CCCCC2)nc(=S)n(Cc2ccccc2)c1C,-2,1,0,-3,-5,6242
COc1ccc(OC)c(NC(=O)COc2ccc(S(=O)(=O)N3CCCC3)cc2)c1,-3,-1,6,11,-11,3484
CC(=O)c1c(N2CCN(Cc3ccccc3)CC2)nc(=S)n(Cc2ccccc2)c1C,4,42*,7,8,-11,4562
COc1ccc(CC(=O)Nc2c(C(=O)N3CCN(c4ccccc4OC)CC3)oc3ccccc23)cc1OC,-1,0,-2,-1,-7,5774
Cc1c(N=Cc2ccncc2)c(=O)n(-c2ccccc2)n1C,-3,-1,-5,1,-38,5220
O=C(Nc1ccc(CN2CCOCC2)cc1)c1ccc(-c2cccc(Cl)c2)o1,2,0,3,-1,0,20353*
CCc1ccccc1NC(=O)COc1cccc(-n2cnnn2)c1,2,0,-4,4,-22,3834
COc1ccccc1OCC(=O)Nc1ccc(C(N)=O)cc1,2,-2,5,-1,-2,21458*
CC1CCN(C(=O)Cn2c(=O)n(CCCC(=O)NCc3ccco3)c(=O)c3sccc32)CC1,-4,-1,-1,9,-13,3601
COC(=O)Cc1c(C)nc2nc(NCc3c(F)cccc3Cl)[nH]n2c1=O,0,0,2,1,1,2820
CCNS(=O)(=O)c1ccc(Br)c(OC)c1,1,-1,-1,-2,0,20265*
CCn1c(SCC(=O)OC)nnc1-c1c[nH]c2ccccc12,-4,0,-5,-2,-2,5256
CCCCn1c(O)c(C(CC)=Nc2ccc(OC)cc2OC)c(=O)[nH]c1=O,2,-1,-10,-23,-12,9292
COc1ccc(NC(=O)Cn2cccc2)cc1Cl,2,2,-1,-2,1,22292*
